Screens from PubChem BioAssay.
Sampled rows, rich in hits. Any-hit rate of the full collection: about 10%.
MCF10A rereplic: DNA re-replication induction in MCF 10a cells. MCF 10A DNA re-replication, Hoechst nuclear intensity, 48 h. Potency, µM (top dose mostly 46.1 µM), actives largely listed as activators. hit rate 2.9% among 350,000. AID 624296; also: nearly all actives have a fitted effect of over 50% in size
VP16 counter: Gal4-VP16 reporter inhibition counter-screen; Drosophila S2 Gal4-VP16 UAS-luciferase, luminescence, 20 h; Potency, µM (top dose mostly 53.6 µM), hits mostly inhibitors; hit rate 3.5% among 310,000; AID 2546;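 also: Gal4-VP16 expression switched on by copper sulfate through the metallothionein promoter; nearly all actives have a fitted effect of over 50% in size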
SW480 rerep: induces DNA re-replication in SW480 colon adenocarcinoma cells; SW480 DNA re-replication, Hoechst DNA content imaging, 48 h; Potency, µM (doses to about 46.1 µM), usual class: activators; hit rate 1.8% among 340,000; also: nearly all actives have a fitted effect of over 55% in size
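Readout is total intensity of Hoechst-stained nuclei, excited at 405 nm and collected at 500-530 nm. Compound treatment lasted 48 hr at 37 C in 5% CO2 before staining.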
KB-V1 MDR tox: KB-V1 MDR subline cytotoxicity; KB-V1 MDR cells viability, CellTiter-Glo, 72 h; Potency, µM (series often up to 46.1 µM), hits mostly cytotoxic; hit rate 3.4% among 400,000; also: nearly all actives have a fitted effect of over 60% in size
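Following 72 h at 37 degrees C with compound, KB-V1 cell viability was read by CellTiter-Glo luminescence, medium being phenol-red-free DMEM plus 10% FBS; concentration-response parameters came from normalized, curve-fitted qHTS data.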
KB-3-1 cytotox: kills parental KB-3-1 adenocarcinoma cells; hit rate 1.4% among 400,000; AID 1347075; KB-3-1 viability, CellTiter-Glo ATP luminescence, 72 h; Potency, µM (series often up to 46.1 µM), most hits filed as cytotoxic; also: nearly all actives have a fitted effect of over 60% in size
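72 h, 37 °C compound treatment of KB-3-1 parental cells; CellTiter-Glo added, 10 min, luminescence read. Data corrected against DMSO-only plates and normalized before curve fitting.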
RORgamma inh: ROR gamma (mouse) transcription inhibition; AID 2551; Drosophila S2 Gal4-RORgamma UAS-luciferase reporter, 20 h; hit rate 5.4% among 310,000; Potency, µM (doses to about 53.6 µM), most hits filed as inhibitors; P51450; also: nearly all actives have a fitted effect of over 60% in size
Target sequence (P51450 whole entry, looked up, the tested form may be a part): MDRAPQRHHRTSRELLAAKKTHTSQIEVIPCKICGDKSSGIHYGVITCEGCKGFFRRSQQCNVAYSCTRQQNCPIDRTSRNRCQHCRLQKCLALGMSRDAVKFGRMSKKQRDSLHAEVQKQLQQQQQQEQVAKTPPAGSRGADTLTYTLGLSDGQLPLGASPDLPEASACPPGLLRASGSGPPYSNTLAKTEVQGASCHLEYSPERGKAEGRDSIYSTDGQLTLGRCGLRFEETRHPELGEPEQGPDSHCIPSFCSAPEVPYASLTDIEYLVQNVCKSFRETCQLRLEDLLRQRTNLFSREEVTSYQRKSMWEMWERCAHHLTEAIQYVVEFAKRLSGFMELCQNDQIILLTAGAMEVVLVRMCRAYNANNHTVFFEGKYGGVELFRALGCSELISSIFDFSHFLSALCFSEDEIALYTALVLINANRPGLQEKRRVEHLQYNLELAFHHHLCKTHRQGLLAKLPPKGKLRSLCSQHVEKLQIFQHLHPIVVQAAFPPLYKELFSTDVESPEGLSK
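Luminescence from a UAS-regulated Photinus luciferase reporter in stably transfected Drosophila Schneider cells is measured; decreased signal marks ROR gamma inhibition. Fusion expression is induced by 700 uM copper sulfate for 20 hr.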
Numbers stand for hits; 0 = inactive; ? = inconclusive; - = not tested or not shown; ! = repeats disagree; [ ] = remark or other dose. Calls follow the shape of the dose curve; as a rule, active = well fitted curve in the direction sought with a large enough effect; inconclusive = small, poorly fitted or top-dose-only effect, or another doubt; inactive = no such curve, though single readings can be large; an effect the other way counts as inactive or inconclusive.

SMILES | MCF10A rereplic | VP16 counter | SW480 rerep | KB-V1 MDR tox | KB-3-1 cytotox | RORgamma inh
COCC(=O)Oc1c(Sc2ccccc2[N+](=O)[O-])c(C)nn1C(C)(C)C | 0 | 0 | 0 | 0 | 0 | 0
Cc1ccc(C)c(C2NC(=O)c3ccccc3N2)c1 (stereo not given) | 2.31µM | 0 | 7.31µM | 0 | ? | 0
O=C(c1cc(-c2cccc(Cl)c2)on1)N1CCCCC1 | - | - | - | 0 | 0 | -
CCCOc1ccc(CN(C(=O)c2cccc(OC)c2)C2CCS(=O)(=O)C2)cc1 (stereo not given) | 0 | 0 | 0 | 0 | 0 | 0
CCOc1cccc(C(=O)Nc2cccc(C(C)=O)c2)c1 | 0 | 0 | 0 | ? | 0 | 0
CCOc1ccc(-n2c(-c3ccc(Cl)cc3)c[n+]3c2SCC3)cc1 | ? | ? | 0 | 0 | 16.4µM | 0
COc1ccc(-c2nc(=S)[nH][nH]2)cc1 | 0 | ? | 0 | 0 | 0 | 10µM
Nn1cnnc1SC1CCCCC1NS(=O)(=O)c1ccccc1 (stereo not given) | 0 | 8.91µM | 0 | 0 | 0 | 0
CC[C@H](C)[C@H](NC(=O)[C@H](CCC(=O)O)NC(=O)[C@@H](N)CO)C(=O)N[C@@H](CCC(N)=O)C(=O)N[C@@H](CC(C)C)C(=O)N[C@@H](CCSC)C(=O)N[C@@H](Cc1cnc[nH]1)C(=O)N[C@@H](CC(N)=O)C(=O)N[C@@H](CC(C)C)C(=O)NCC(=O)N[C@@H](CCCCN)C(=O)N[C@@H](Cc1cnc[nH]1)C(=O)N[C@@H](CC(C)C)C(=O)N[C@@H](C)C(=O)N[C@@H](CO)C(=O)N[C@H](C(=O)N[C@@H](CCC(=O)O)C(=O)N[C@@H](CCCNC(=N)N)C(=O)N[C@@H](CCSC)C(=O)N[C@@H](CCC(N)=O)C(=O)N[C@@H](Cc1c[nH]c2ccccc12)C(=O)N[C@@H](CC(C)C)C(=O)N[C@@H](CCCNC(=N)N)C(=O)N[C@@H](CCCCN)C(=O)N[C@@H](CCCCN)C(=O)N[C@@H](CC(C)C)C(=O)N[C@@H](CCC(N)=O)C(=O)N[C@@H](CC(=O)O)C(=O)N[C@H](C(=O)N[C@@H](Cc1cnc[nH]1)C(=O)N[C@@H](CC(N)=O)C(=O)N[C@@H](Cc1ccccc1)C(=O)O)C(C)C)C(C)C | - | 0 | - | - | - | 0
O=C(CN1C(=O)/C(=C/c2ccc(C(F)(F)F)cc2)Sc2ccccc21)NCCCN1CCOCC1 | 20.6µM | ? | ? | 0 | 0 | ?
COc1ccccc1NC(=S)NCCSc1ccc(C)cc1 | 0 | 11.2µM | ? | ? | 0 | 12.6µM
COc1ccc(C(=O)Nc2ccc(CN3CCOCC3)cc2)cc1Br | 0 | 0 | 0 | 0 | 0 | 0
CCc1ccc(/C(C)=N\Nc2ccc([N+](=O)[O-])cc2)cc1 | 9.2µM | 0 | 14.6µM | 0 | 0 | 0
Cc1nn(CC(=O)NCCc2ccc(Cl)cc2)c(=O)c2cc3cc(F)ccc3n12 | - | - | - | 0 | 0 | -
CCCNC(=O)c1cc(C2CCCCN2C(=O)OCC(C)C)on1 (stereo not given) | - | - | - | 0 | 0 | -
O=C(Nc1ccc(Br)cn1)c1ccc(Br)s1 | 18.4µM | ? | 8.2µM | 23.1µM | ? | 0
Fc1ccccc1/C=N/Nc1ncnc2ccccc12 | 0 | 4.5µM | 0 | 0 | 0 | 2.8µM
CCCNC(=O)c1ccc(-c2nc(CS(=O)(=O)c3ccc(C)cc3)c(C)o2)cc1 | - | - | - | ? | 0 | -
O=C(Nc1ccccc1N1CCCC1)c1ccc([N+](=O)[O-])o1 | 23µM | ? | 5.2µM | ? | 23µM | 2µM
COc1ccc(Cl)cc1NC(=S)NC1CCCC1 | 0 | 7.08µM | 0 | 0 | ? | 10µM
CCc1ccc(OC(C)C(=O)N2CCC(c3nc4ccccc4s3)CC2)cc1 (stereo not given) | - | - | - | 15µM | ? | -
Cc1ccc(N2CCN(C(=O)c3c(C)oc4ncnc(N5CCCCC5)c34)CC2)c(C)c1 | - | - | - | 0 | 0 | -
COc1ccc(/C=N/Nc2nncc3ccccc23)cc1 | 0 | 0 | 0 | ? | ? | 0
Nc1ccccc1/C=C/c1ccnc2ccccc12 | - | - | - | 0 | ? | -
O=C(COc1ccc(Br)cc1)N1CCN(S(=O)(=O)/C=C/c2ccccc2)CC1 | 0 | 0 | ? | ? | 0 | ?
SMILES | MCF10A rereplic | VP16 counter | SW480 rerep | KB-V1 MDR tox | KB-3-1 cytotox | RORgamma inh
OCC1=CC[N+]2(Cc3ccccc3)CCC(O)[C@@H]12 (stereo not given in full) | - | 0 | - | - | - | 0
Cc1ccc(N(C)S(=O)(=O)c2ccc(-c3cnc(C4CC4)o3)cc2)cc1 | ? | 0 | ? | 2.9µM! | 3.3µM! | 0
CCc1nc2ccc(C(=O)NCCCN3CCCC3=O)cn2c1N(CC)Cc1cccc(Br)c1 | - | - | - | 0 | 0 | -
NC1CCc2ccccc21 (stereo not given) | - | - | - | 0 | ? | -
Cc1cc(C)c(NC(=O)Cn2c(=O)n(CCCCC(=O)NCc3ccccc3Cl)c(=O)c3ccccc32)c(C)c1 | - | - | - | ? | 0 | -
COc1ccccc1NC(=O)CN1CCCN(S(=O)(=O)c2ccc(Br)cc2)CC1 | - | - | - | 0 | ? | -
O=[N+]([O-])c1cccc(N=Nc2ccc(O)cc2O)c1 | ? | - | 13µM | 0 | ? | -
CCn1c(CN2CCN(c3cccc(C)c3C)CC2)n[nH]c1=S | ? | 7.1µM | ? | ? | 0 | 4µM
Cc1cc(C)n(-c2ccc(C(=O)Nc3cccc([N+](=O)[O-])c3)cc2)n1 | 0 | 0 | 0 | ? | 0 | 0
